# High-throughput results deposited in PubChem by The Scripps Research Institute Molecular Screening Center.
# GPR151 activ = activators of human GPR151, primary screen, cell-based, PathHunter beta-arrestin, luminescence | G-protein coupled receptor 151 (Homo sapiens), Q8TDV0 | PathHunter beta-arrestin GPR151 cells | activation, % at 11.2 µM | 650,000 compounds, 1% hits | AID 1508602, 2020; in the data active = activation above about 4.9%;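 also: 0% = median of compound wells and 100% = cells with positive control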
# Target sequence (Q8TDV0 whole entry, looked up): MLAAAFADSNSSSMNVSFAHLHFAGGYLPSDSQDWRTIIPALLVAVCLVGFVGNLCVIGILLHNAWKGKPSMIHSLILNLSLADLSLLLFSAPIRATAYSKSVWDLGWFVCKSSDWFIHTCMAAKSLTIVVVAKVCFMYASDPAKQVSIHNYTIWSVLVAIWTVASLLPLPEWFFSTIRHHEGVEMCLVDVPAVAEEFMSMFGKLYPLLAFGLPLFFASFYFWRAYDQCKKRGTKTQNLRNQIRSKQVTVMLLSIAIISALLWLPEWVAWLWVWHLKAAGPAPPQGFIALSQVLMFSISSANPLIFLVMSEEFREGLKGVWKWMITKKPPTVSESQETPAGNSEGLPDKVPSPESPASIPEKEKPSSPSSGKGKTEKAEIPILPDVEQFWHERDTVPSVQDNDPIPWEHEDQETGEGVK
# FBW7 activator = FBW7 E3 ligase activators, primary screen, biochemical, AlphaScreen, human; F-box/WD repeat-containing protein 7 (Homo sapiens), Q969H0; normalized activity (activation), % at 26.1 µM; 650,000 compounds, 0.13% hits; AlphaScreen FBW7–phospho-cyclin E peptide binding, activator screen; in the data active = normalized activity above about 1.9%;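 also: purified mutant Fbw7 with reduced substrate affinity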
# MITF primary = MITF inhibitors, primary screen, biochemical, AlphaScreen, human | Microphthalmia-associated transcription factor (Homo sapiens), O75030 | AlphaScreen MITF homodimerization, bead proximity signal | inhibition, % at 2.6 µM | 650,000 compounds, 0.91% hits | AID 1259374, 2018; in the data active = inhibition above about 50%;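 also: 0% = vehicle wells with protein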
# TEAD-YAP block = TEAD-YAP interaction inhibition, primary screen, TEAD-YAP interaction inhibitor project, luminescence, HEK-TIYL cells; TEAD-Gal4/YAP UAS-luciferase luminescence; inhibition, % at 9.12 µM; 640,000 compounds, 1.4% hits; AID 1259422, 2018; in the data active = inhibition above about 32%;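 also: 0% = median of test compound wells and 100% = reference inhibitor wells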
# * marks the source's active call; other numbers are inactive results. The list is not random: actives were taken first. Their share in the collection is about 3.5%.
SMILES,GPR151 activ,FBW7 activator,MITF primary,TEAD-YAP block
O=C(/C=C/c1ccccc1Cl)Nc1ccc(Oc2ccc3ccccc3c2Cl)c(Cl)c1,-2,0,2,16
O=C(Nc1ccccc1Cl)c1cc([N+](=O)[O-])ccc1Cl,2,0,4,36*
c1ccc2[nH]c(CNc3cc(-c4ccc(N5CCOCC5)nc4)ncn3)nc2c1,-1,0,-4,-35
COc1ccccc1NC(=O)C(=O)NCC1CCCN1S(=O)(=O)c1ccc(C)cc1 (stereo unspecified),1,0,5,1
COc1ccc(-n2ncc3c(Nc4ccc(OC)c(Cl)c4)ncnc32)cc1,0,0,-17,54*
Oc1ccc(Cl)c(C(Nc2ccccn2)c2ccc3cccnc3c2O)c1 (stereo unspecified),1,0,6,81*
Cc1nc2c(c(C)nn2C(C)(C)C)c(C)c1CCC(=O)N1CCCCC1,0,0,13,35*
CCOc1ccc(NC(=O)c2c(NC(=O)CC)sc3c2CCC(C(C)(C)C)C3)cc1 (stereo unspecified),0,0,12,6
COc1ccc(-c2nc(Nc3cc(OC)c(OC)c(OC)c3)c3[nH]cnc3n2)cn1,-1,0,12,57*
COc1cc(NC(=O)c2cccc(N3CCN(c4ccccn4)CC3)n2)cc(OC)c1OC,-2,0,-11,42*
Cc1nnsc1C(=O)N/N=C/c1ccccc1,1,0,22,7
CCOc1ccccc1N1CC(O)=C(c2nc3ccccc3[nH]2)C1=N,0,0,8,54*
O=C(CSc1nccc(=O)[nH]1)Nc1cccc2c1C(=O)c1ccccc1C2=O,-1,0,9,4
CCCNc1nc(Nc2ccccc2)nc2c1ncn2-c1ccsc1,0,0,10,55*
CC(NC(=O)C1CCCN(S(=O)(=O)N2CCOCC2)C1)C12CC3CC(CC(C3)C1)C2 (stereo unspecified),0,0,2,-1
O=S(=O)(c1ccc2c(c1)N=Cc1c(F)cccc1O2)N1CCOCC1,0,0,-11,45*
O=C(Nc1nc2c(s1)CCCC2)c1cc(Cl)sc1Cl,-9,0,17,49*
COc1ccc(NC(=O)N2CC=C(c3c[nH]c4ccccc34)CC2)cc1,0,0,2,51*
O=C1CCC/C(=N\NC(=O)c2cc(-c3ccncc3)nc3ccccc23)C1,2,0,-5,26
COc1ccc2nc(/C(C#N)=C\c3cccc([N+](=O)[O-])c3)[nH]c2c1,0,0,6,-13
Cc1cc(S(=O)(=O)NC2CCCCC2)ccc1OCC(=O)NC(C)C,1,0,-9,8
COC(=O)c1c(C)oc2ccc(NS(=O)(=O)c3ccc(OC)cc3)cc12,0,0,-22,72*
CCOC(=O)C1CN(c2ccc([N+](=O)[O-])cc2[N+](=O)[O-])C1,1,0,-10,55*
CC(C)(C)C(=O)COC(=O)c1ccc(S(=O)(=O)Nc2ccccc2)cc1,3,0,1,-1
COc1ccc(-c2nc3cc(C)ccc3o2)cc1N,-8,0,13,88*
SMILES,GPR151 activ,FBW7 activator,MITF primary,TEAD-YAP block
Cc1ccc(C(=O)NCCn2cc(SCC(=O)NCC3CCCO3)c3ccccc32)cc1C (stereo unspecified),1,0,4,33*
O=c1c(=NNc2nn[nH]n2)c(=O)c2ccccc12,0,-1,5,98*
O=C(COc1ccc(CO)cc1Cl)Nc1ccccc1,-3,1,10,49*
O=C(CSc1nnc(NC(=O)Cc2ccccc2)s1)NCC1CCCO1 (stereo unspecified),-1,0,-6,-7
CCc1nc(NCCCCCO)c2nnn(Cc3ccccc3)c2n1,0,0,7,0
COc1ccc2c(c1)S/C(=C\C(=O)c1ccccc1)C(=O)N2,0,0,-11,23
CCOc1cc(Cl)c(/C=C2/NC(=O)NC2=O)cc1OCC,-1,0,4,-11
O=C(CSc1nc2[nH]ncc2c(=O)n1-c1cccc(C(F)(F)F)c1)Nc1ccc(F)c(F)c1,1,0,1,13
COCCC(=O)NCC1Cc2c(F)ccc(-c3ccc(C(=O)C4CC4)cc3)c2O1 (stereo unspecified),-1,0,1,-25
O=C(Nc1cccc2ccc(-n3cccc3)nc12)c1ccco1,-1,0,-4,-5
O=C(COc1ccc(Cl)cc1)Nc1ccc([N+](=O)[O-])cn1,1,0,-3,5
Cc1ccc2nc(C(F)(F)F)c(C#N)c(N)c2c1,-1,0,-10,45*
C=CCNc1nc2c(c(=O)n(C)c(=O)n2C)n1Cc1ccccc1,2,0,14,34*
Cc1ccc(/C=C2\SC(=S)N(NC(=O)c3ccc(O)cc3)C2=O)o1,-2,0,54*,6
CSc1nnc(NC(=O)c2ccccc2Cl)s1,-11,0,22,39*
CCNc1nc(OC)nc(Oc2ccc(C(=O)OCC)cc2)n1,-1,1,11,4
Nc1ccc(Oc2ccc3c(c2)C(=O)N(c2cccc(N)c2)C3=O)cc1,1,3.4*,10,-27
Cc1nc2nc(CC(=O)NCc3ccccc3)nn2c(C)c1Cc1cccc(Cl)c1,0,0,-4,55*
CNC(=O)c1ccccc1Nc1cc(NC(=O)Cc2ccccc2F)ncc1C(F)(F)F,0,0,9,81*
COc1ccccc1NC(=O)NCCCNc1nc2cc3c(cc2cc1C#N)OCO3,0,0,-6,65*
CCOc1cc(Br)c(/C=C2/NC(=O)NC2=O)cc1OCC,0,0,7,44*
CCOC(=O)c1ccc(NC(=O)C(=O)Nc2ccc3nc4n(c(=O)c3c2)CCCCC4)cc1,-1,0,-2,7
CCc1ccc(C(Nc2ccccn2)c2ccc3ccc(C)nc3c2O)cc1 (stereo unspecified),3,0,22,23
O=C(CCl)Nc1ccc(OC(F)F)cc1,0,0,11,35*
CCOCCOC(=O)c1[nH]c2c(c1C)C(=O)CC(c1ccco1)C2 (stereo unspecified),0,0,-6,51*
COC(=O)c1ccc(Cl)cc1NC(=O)c1cc(OC)ccc1Br,-1,0,-3,37*
O=C(Nc1cccnc1)c1ccc([N+](=O)[O-])cc1Cl,-1,0,-8,-6
Cn1c2ccccc2c2nnc(N/N=C/c3ccccn3)nc21,0,-1,45,36*
